The list is not random: actives were taken first. Their share in the collection is about 21%.
IL-1B inflam inh: inflammasome signaling inhibition, IL-1 beta readout. THP-1 LPS/ATP IL-1B secretion, AlphaLISA, 16 h; hits give low values. activity change, % at 57.5 µM. actives 4.7% (n = 360,000). AID 743279; in the data active = activity change below about -50%; inconclusive = mostly about -30% to -49%
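THP-1 cells pretreated 1 hr with compounds (up to 57.5 uM final), then stimulated with LPS (250 ng/mL final) plus ATP (1.25 mM final); secreted IL-1B measured by AlphaLISA after 16 hr, decreased signal indicating inhibition.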
Gal4-VP16 FLuc: inhibits Gal4-VP16 luciferase reporter, ROR gamma counter-screen; actives 3.5% (n = 310,000); Drosophila S2 Gal4-VP16 UAS-luciferase, luminescence, 20 h; Potency, µM (doses to about 53.6 µM), for the others: at the highest dose activity, negative = inhibition, most hits filed as inhibitors; AID 2546;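 also: Gal4-VP16 expression switched on by copper sulfate through the metallothionein promoter; potency is read from the fitted curve at half-maximal effect; nearly all actives have a fitted effect of over 50% in size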
DT40 TDP1 no CPT: qHTS for Inhibitors of human tyrosyl-DNA phosphodiesterase 1 (TDP1): qHTS in cells in absence of CPT | DT40 Tdp1-/- hTDP1 cells, no CPT, ATP luminescence, 48 h | Potency, µM (highest dose often 46.2 µM), for inactives: top-dose activity change, negative = growth inhibition, most hits filed as inhibitors | actives 15% (n = 420,000) | AID 686978, 2013; also: potency is read from the fitted curve at half-maximal effect; nearly all actives have a fitted effect of over 55% in size
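Compound effects on proliferation are scored in DT40 Tdp1-/-;hTDP1 cells in the absence of CPT. ATP levels (CellTiter-Glo luminescence) are recorded after a ≥48 hr, 37 °C incubation.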
RORg inh: inhibitors of mouse ROR gamma transcriptional activity | P51450 | Drosophila S2 Gal4-RORgamma UAS-luciferase reporter, 20 h | Potency, µM (top dose mostly 53.6 µM), without a hit: at the top dose activity change, negative = inhibition, most hits filed as inhibitors | actives 5.4% (n = 310,000) | AID 2551; also: potency is read from the fitted curve at half-maximal effect; nearly all actives have a fitted effect of over 60% in size
Target sequence (P51450 whole entry, looked up, the tested form may be a part): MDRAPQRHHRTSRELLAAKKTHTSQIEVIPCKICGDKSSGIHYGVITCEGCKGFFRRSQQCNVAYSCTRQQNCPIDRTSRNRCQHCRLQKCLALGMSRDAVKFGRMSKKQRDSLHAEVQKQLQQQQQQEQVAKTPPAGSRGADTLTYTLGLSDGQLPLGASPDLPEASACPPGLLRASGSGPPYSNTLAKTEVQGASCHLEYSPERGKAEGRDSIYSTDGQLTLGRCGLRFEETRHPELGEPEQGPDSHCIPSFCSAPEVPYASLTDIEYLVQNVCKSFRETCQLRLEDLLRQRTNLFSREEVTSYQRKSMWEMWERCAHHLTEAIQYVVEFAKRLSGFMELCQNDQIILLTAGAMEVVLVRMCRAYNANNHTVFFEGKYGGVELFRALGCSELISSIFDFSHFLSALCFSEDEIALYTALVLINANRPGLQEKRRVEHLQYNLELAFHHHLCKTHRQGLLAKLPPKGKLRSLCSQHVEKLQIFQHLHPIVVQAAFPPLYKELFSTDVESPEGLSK
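Read-out: Photinus luciferase luminescence; inhibitors lower reporter signal. Insect Schneider cells with Gal4-ROR gamma fusion under metallothionein promoter, UAS reporter; 700 uM final copper sulfate induction, 20 hr, ambient temperature.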
ELG1 repair inh: blocks ELG1-dependent DNA repair in HEK293T cells | actives 2.3% (n = 330,000) | Potency, µM (titrated, usually from 46.1 µM), inactives show at the top dose activity change, negative = inhibition, actives largely listed as inhibitors | AID 504467 | HEK293T ELG1-luciferase reporter, luminescence, 16 h; DNA damage induced by 5-fluorouridine; also: potency is read from the fitted curve at half-maximal effect; nearly all actives have a fitted effect of over 55% in size
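Step one: seed 2,000 cells per well. Step two: pin-transfer compound or DMSO alongside 5-fluorouridine. Step three: incubate 16 hr, 37 °C, 5% CO2. Step four: add ONE-Glo, wait 30 min, read luminescence.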
DT40 TDP1 CPT: DT40-hTDP1 cell growth loss with CPT; chicken DT40 Tdp1-/-;hTDP1 cells + 20 nM CPT, ATP luminescence, 48 h; actives 12% (n = 420,000); Potency, µM (top dose mostly 46.2 µM), without a hit: at the highest dose activity change, negative = growth inhibition, actives largely listed as inhibitors; also: potency is read from the fitted curve at half-maximal effect; nearly all actives have a fitted effect of over 55% in size
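Chicken DT40 Tdp1-/- cells stably complemented with human TDP1 were seeded at 400 cells/well in medium containing 20 nM camptothecin, exposed to pin-transferred compounds, and grown at 37 °C for at least 48 hr. Viability was read as ATP luminescence.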
Numbers without * were called inactive; ? = inconclusive; · = no result shown; [ ] = another dose, or the depositor's remark. Unless noted, calls follow the shape of the dose curve; as a rule, active = well fitted curve in the direction sought with a large enough effect; inconclusive = small, poorly fitted or top-dose-only effect, or another doubt; inactive = no such curve, though single readings can be large; an effect the other way counts as inactive or inconclusive. % is scaled to controls: 0 for no effect and ±100 for the full control effect.

SMILES	IL-1B inflam inh	Gal4-VP16 FLuc	DT40 TDP1 no CPT	RORg inh	ELG1 repair inh	DT40 TDP1 CPT
Cc1cc(C(=O)N/N=C/C=C/c2ccc(Br)cc2)n[nH]1	13.1	1.6%	10.7%	-22.2%	-1.9%	-1.0%
O=C1c2ccccc2CCC12OC2c1ccc([N+](=O)[O-])cc1 (stereo not given)	-12.0	·	?	·	·	?
CC1(Br)C(Sc2ccccc2[N+](=O)[O-])=Nc2ccccc21 (stereo not given)	13.6	·	23.1µM*	·	·	20.6µM*
CN1CCN(C(=O)/C=C/c2cn(-c3ccccc3)nc2-c2ccc3c(c2)OCCO3)CC1	-61.6*	-1.8%	-21.3%	-20.5%	10.3µM*	-1.5%
CC(=O)C1=C(C)N(Cc2ccco2)C(=O)N[C@@H]1c1ccccc1	·	-4.5%	·	-3.5%	·	·
Cc1cc(NC(=O)Nc2ccc(F)cc2F)n(C)n1	-10.7	-20.5%	-3.8%	12.6%	-6.7%	-3.3%
C/C(=N\NC(=O)c1n[nH]c2c1CCC2)c1ccco1	·	12.6µM*	?	8.91µM*	?	-21.9%
COCCCNC(=O)c1sc2nc3n(c(=O)c2c1C)CCC3	·	·	-2.9%	·	·	0.1%
CC1(C)CC(=O)C=C(c2n[nH]nc2-c2ccccc2)C1	15.1	·	-26.9%	·	·	-6.5%
O=C(Cn1cnc2c(OCc3ccccc3)ncnc21)NCCCc1ccccc1	14.8	·	-18.8%	·	2.6%	-28.1%
CN1CCN(S(=O)(=O)c2csc(C(N)=O)c2)CC1	6.1	-3.6%	-1.7%	-7.6%	6.5%	-3.0%
CC(=O)c1cccc(NC(=O)c2nc(-c3ccccc3)n(-c3cccc(Cl)c3)n2)c1	·	·	13µM*	·	·	16.4µM*
O=C(COc1cccc(Br)c1)NN=C1c2ccccc2-c2ccccc21	-2.6	?	?	20µM*	14.3%	0.5%
CC(C)Oc1ccc(CNC(=O)C2CCN(C(=O)N3CCOc4ccc(Cl)cc43)CC2)cc1	·	·	6.51µM*	·	·	6.51µM*
CN(c1ccccc1)S(=O)(=O)c1cccc(NC(=O)CN2CCCc3ccccc32)c1	-28.3	?	18.4µM*	?	?	?
CC(CNC(=O)c1ccc(CSc2nc3ccncc3n2Cc2cccc(F)c2)cc1)c1ccccc1 (stereo not given)	·	·	?	·	·	23.1µM*
COc1ccc(NS(=O)(=O)c2ccc(NC(=S)NC(=O)C(C)C)cc2)cc1	0.0	-3.3%	16.4µM*	-0.6%	-8.6%	18.4µM*
CC(C)=NOc1cc(NC(=O)CCl)cc([N+](=O)[O-])c1	-100.5*	7.08µM*	4.11µM*	10µM*	?	3.66µM*
COc1cccc(/C=N/NC(=O)CNC(=O)c2ccc3c(c2)OCCO3)c1O	48.3	4.47µM*	?	0.631µM*	?	16.4µM*
CCOc1ccc(CCNC(=O)c2nnc(Cc3ccc(Cl)cc3Cl)o2)cc1OCC	·	·	-7.8%	·	·	-13.0%
COc1cc(/C=N/NC(=O)c2cccc(C)c2)ccc1OCC(=O)Nc1ccccc1	13.2	·	18.4µM*	·	·	?
Cc1cc(/C=C(\C#N)C(=O)O)c(C)n1CC1CCCO1 (stereo not given)	-13.9	8.4%	20.6µM*	1.2%	-10.5%	?
Cc1ccc(/C=C/c2onc(C)c2S(=O)(=O)N2CCC(C(=O)N3CC(C)Oc4ccccc43)CC2)cc1 (stereo not given)	·	·	11.6µM*	·	·	18.4µM*
CCCCc1ccc(NC(=O)Nc2cnccn2)cc1	15.0	1.5%	23.1µM*	?	?	14.6µM*
COc1ccc2[nH]c(-c3cccc(F)c3)cc(=O)c2c1	27.0	12.0%[96.6 µM]	0.231µM*	8.4%[96.6 µM]	?	0.326µM*
SMILES	IL-1B inflam inh	Gal4-VP16 FLuc	DT40 TDP1 no CPT	RORg inh	ELG1 repair inh	DT40 TDP1 CPT
O=C(NCCC1=CCCCC1)c1ccc(Br)o1	4.7	13.9%	9.2µM*	-0.1%	?	8.2µM*
CN(C)c1ccc(C(C(=O)NCC2CCCO2)N(Cc2ccco2)C(=O)c2snc(C(N)=O)c2N)cc1 (stereo not given)	-3.2	-0.5%	?	22.9%	?	?
COc1ccc(OC)c(C(c2nnnn2CCc2ccccc2)N2CCN(c3ccccc3)CC2)c1 (stereo not given)	-85.1*	4.0%	35.5µM*	-0.1%[10 µM]	-18.8%	?
O=C(C[n+]1ccccc1Br)c1ccc2c(c1)CCCC2	·	·	20µM*	·	·	?
C[C@@]12CCC3c4ccc(OS(=O)(=O)O)cc4CCC3C1CCC2O (stereo not given in full)	·	-8.3%	-2.8%	0.1%	·	0.8%
O=C(Nc1ccccc1N1CCOCC1)c1cccc(S(=O)(=O)Nc2ccccc2F)c1	6.0	·	-1.9%	·	?	2.6%
CC(C)=C1CCC(C)CC1=NNC(N)=S (stereo not given)	?	·	20.6µM*	·	·	?
COc1ccc(Nc2cc(C)nc3ccccc23)cc1	?	5.2%	18.4µM*	-2.9%	·	?
N#Cc1nc(COc2ccccc2Cl)oc1N1CCCC1	-25.7	-12.8%	?	10.2%	1.7%	-10.1%
COc1ccc(CN2CCC(C(=O)NC(c3ccc4c(c3)OCO4)c3ccccn3)CC2)cc1 (stereo not given)	-2.4	·	-15.8%	·	·	3.7%
COc1cc2c(cc1OC)[C@@H]1CC(=O)[C@@H](CC(C)C)CN1CC2	·	-7.3%	?	-1.6%	·	?
CC(=O)N1C2(C=CC1(C)C(=O)NCc1cc(F)cc(C(F)(F)F)c1)CCCCC2 (stereo not given)	·	-2.7%	·	?	·	·
COc1cc(OCc2ccccc2)c(C(=O)/C=C/c2ccc3c(c2)OCO3)c(OC)c1OC	-91.1*	·	?	·	·	?
CCN1C(=O)[C@H]2[C@@H](c3ccc(OC)cc3)N[C@]3(CCCN(Cc4ccc(Cl)cc4)C3=O)[C@H]2C1=O	13.1	·	?	·	·	?
CC(C)C(=O)NC(=S)Nc1ccc(S(=O)(=O)N(C)Cc2ccccc2)cc1	19.2	?	18.4µM*	14.1µM*	·	?
CC(C)(C)OC(=O)N1CCC2(CC1)Oc1ccc(F)cc1C(=O)C21CC(c2ccccc2)=NO1 (stereo not given)	?	·	?	·	·	23.1µM*
CCOC(=O)C1=CN(Cc2cccc(-c3ccc4c(c3)OCO4)c2)S(=O)(=O)N(C)C1C (stereo not given)	-6.1	·	23.1µM*	·	?	?
Fc1cccc(-n2ncc3c2ncn2nc(COc4ccc(Cl)cc4)nc32)c1	·	·	-5.5%	·	·	-3.6%
Cc1ccc(NC(=O)/C(C#N)=C(\N)C(Cl)(Cl)Cl)nc1	-100.3*	-5.2%	2.06µM*	-32.1%	?	0.581µM*
